Results as given in PubChem BioAssay.
Calls of active or inactive are those of the source. Unless noted, how the calls were made is not given here.

How the values were obtained:
[1] = compounds altering circadian rhythm period length – cell-based, LOPAC library, luminescence reporter (AID 2774); settings: circadian reporter cells, at 7 µM, actives lie on both sides;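 further: values are relative to mean of DMSO wells on each plate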
[2] = tested on: Hepatitis C virus NS3 helicase; test: blockers of NS3h binding to ssDNA – biochemical, fluorescence polarization, LOPAC1280 library, primary screen (AID 687035; in the data active means inhibition above about 37%); settings: Purified HCV NS3 helicase, Cy5-dT15 ssDNA binding fluorescence polarization; stronger effect = higher value; concentration not given here
[3] = compounds altering Cy5-DNA-NS3h complex signal – biochemical, LOPAC1280, artefact control for HCV NS3 helicase inhibitor project (AID 687037); settings: Cy5-DNA-NS3h complex fluorescence interference counterscreen
[4] = viability loss with induced miR-34 in A549 – imaging, A549 dox-inducible miR-34, nuclei and caspase counts, primary screen (AID 1347080;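 active means compounds whose cell count with miR-34 switched on is under 0.7 times the count with it off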); settings: A549 miR-34 inducible, Hoechst nuclei count, 48 h
[5] = blockers of cellular phospholipid synthesis – cell-based, LOPAC library, screen 4, primary screen (AID 1347384); settings: animal cells, phospholipid biosynthesis inhibition screen; at 10 µM
[6] = galactose survival enhancers in mitochondrial complex I cybrids – cell-based, galactose medium, ATP luminescence, primary screen (AID 1645843;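 active means z-score of at least 1.8 in each of two replicates, scored against plate mean and spread of sample wells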;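 further: positive z means more ATP and so rescue of galactose-driven cybrid death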); settings: complex I mutant cybrid cells, 72 h, stronger effect = higher value
[7] = stronger effect = lower value, cell number ratio, induced over uninduced
[8] = measured here: relative caspase fold change +Dox/-Dox
[9] = measured here: total cells with miR-34 induction, stronger effect = lower value
[10] = measured here: total cells without miR-34 induction

Cc1nc(N=Nc2ccc(S(=O)(=O)O)cc2S(=O)(=O)O)c(COP(=O)(O)O)c(C=O)c1O
period change [1]: 0.055 h (inactive) | inhibition [2]: 0% (inactive) | fluorescence ratio (interference) [3]: 1 (inactive) | fold change [4, 7]: 0.994 (inactive) | fold change [4, 8]: 1.49 | cell count [4, 9]: 9390 | cell count [4, 10]: 9440 | outcome [5]: inactive | z-score [6]: 0.795 (inactive)

c1cnc2c(c1)ccc1cccnc12
period change [1]: 0.09 h (inactive) | inhibition [2]: -3% (inactive) | fluorescence ratio (interference) [3]: 1 (inactive) | fold change [4, 7]: 0.996 (inactive) | fold change [4, 8]: 2.62 | cell count [4, 9]: 2190 | cell count [4, 10]: 2200 | outcome [5]: inactive | z-score [6]: -1.21 (inactive)

C=C/C(C)=C/[C@@]1(C)SC(=O)C(C)=C1O
period change [1]: -0.02 h (inactive) | inhibition [2]: -4% (inactive) | fluorescence ratio (interference) [3]: 1 (inactive) | fold change [4, 7]: 1.05 (inactive) | fold change [4, 8]: 1.19 | cell count [4, 9]: 10800 | cell count [4, 10]: 10300 | outcome [5]: inactive | z-score [6]: 0.66 (inactive)

C[C@H]1CC2C3CCC4=CC(=O)C=C[C@]4(C)[C@@]3(Cl)[C@@H](O)C[C@]2(C)[C@@]1(O)C(=O)CO (stereo partly specified)
period change [1]: -0.07 h (inactive) | inhibition [2]: -3% (inactive) | fluorescence ratio (interference) [3]: 1 (inactive) | fold change [4, 7]: 0.918 (inactive) | fold change [4, 8]: 1.96 | cell count [4, 9]: 7200 | cell count [4, 10]: 7840 | outcome [5]: inactive | z-score [6]: 1.25 (inactive)

CC1CN(S(=O)(=O)c2cccc3cnccc23)CCN1 (stereo unspecified)
period change [1]: 0.475 h (inactive) | inhibition [2]: -6% (inactive) | fluorescence ratio (interference) [3]: 0.9 (inactive) | fold change [4, 7]: 1.09 (inactive) | fold change [4, 8]: 0.736 | cell count [4, 9]: 11600 | cell count [4, 10]: 10600 | outcome [5]: inactive | z-score [6]: 0.18 (inactive)

NC1(C(=O)O)CCc2cc(C(=O)O)ccc21 (stereo unspecified)
period change [1]: 0.185 h (inactive) | inhibition [2]: -1% (inactive) | fluorescence ratio (interference) [3]: 1 (inactive) | fold change [4, 7]: 0.993 (inactive) | fold change [4, 8]: 1.76 | cell count [4, 9]: 10900 | cell count [4, 10]: 11000 | outcome [5]: inactive | z-score [6]: 0.185 (inactive)

CC[C@@H](C)[C@H]1O[C@]2(CC[C@@H]1C)C[C@@H]1C[C@@H](C/C=C(\C)[C@@H](O[C@H]3C[C@H](OC)[C@@H](O[C@H]4C[C@H](OC)[C@@H](O)[C@H](C)O4)[C@H](C)O3)[C@@H](C)/C=C/C=C3\CO[C@@H]4[C@H](O)C(C)=C[C@@H](C(=O)O1)[C@]34O)O2
period change [1]: 0.095 h (inactive) | inhibition [2]: -2% (inactive) | fluorescence ratio (interference) [3]: 1 (inactive) | fold change [4, 7]: 0.888 (inactive) | fold change [4, 8]: 0.534 | cell count [4, 9]: 1760 | cell count [4, 10]: 1980 | outcome [5]: inactive | z-score [6]: -1.29 (inactive)

C=CCN1CCc2c(cc(O)c(O)c2Cl)C(c2ccccc2)C1 (stereo unspecified)
period change [1]: 0.25 h (inactive) | inhibition [2]: -4% (inactive) | fluorescence ratio (interference) [3]: 1 (inactive) | fold change [4, 7]: 1.02 (inactive) | fold change [4, 8]: 1.32 | cell count [4, 9]: 7830 | cell count [4, 10]: 7660 | outcome [5]: inactive | z-score [6]: -0.925 (inactive)

CCCN(CCc1ccccc1)C1CCc2c(O)cccc2C1 (stereo unspecified)
period change [1]: 0.095 h (inactive) | inhibition [2]: -4% (inactive) | fluorescence ratio (interference) [3]: 1 (inactive) | fold change [4, 7]: 0.964 (inactive) | fold change [4, 8]: 1.22 | cell count [4, 9]: 5860 | cell count [4, 10]: 6070 | outcome [5]: inactive | z-score [6]: -1.21 (inactive)

Cc1cc(NC(=O)Nc2ccc3c(ccn3C)c2)sn1
period change [1]: -0.055 h (inactive) | inhibition [2]: -1% (inactive) | fluorescence ratio (interference) [3]: 0.9 (inactive) | fold change [4, 7]: 1.07 (inactive) | fold change [4, 8]: 1.78 | cell count [4, 9]: 9080 | cell count [4, 10]: 8470 | outcome [5]: inactive | z-score [6]: 0.19 (inactive)

OC[C@H]1O[C@@H](n2cnc3c(NC4CCCCC4)ncnc32)[C@H](O)[C@@H]1O
period change [1]: 0.08 h (inactive) | inhibition [2]: -1% (inactive) | fluorescence ratio (interference) [3]: 1 (inactive) | fold change [4, 7]: 0.959 (inactive) | fold change [4, 8]: 1.25 | cell count [4, 9]: 9650 | cell count [4, 10]: 10100 | outcome [5]: inactive | z-score [6]: 0.865 (inactive)

COc1cc(C(O)CO)ccc1OS(=O)(=O)O (stereo unspecified)
period change [1]: -0.25 h (inactive) | inhibition [2]: -2% (inactive) | fluorescence ratio (interference) [3]: 1 (inactive) | fold change [4, 7]: 1.02 (inactive) | fold change [4, 8]: 1.08 | cell count [4, 9]: 10400 | cell count [4, 10]: 10200 | outcome [5]: inactive | z-score [6]: 0.025 (inactive)

NCCCCCCCCCCN
period change [1]: 0 h (inactive) | inhibition [2]: 2% (inactive) | fluorescence ratio (interference) [3]: 1 (inactive) | fold change [4, 7]: 0.948 (inactive) | fold change [4, 8]: 1.23 | cell count [4, 9]: 10300 | cell count [4, 10]: 10900 | outcome [5]: inactive | z-score [6]: -0.23 (inactive)

COc1ccc2c(c1)c(CC(=O)O)c(C)n2C(=O)c1ccccc1
period change [1]: 0.15 h (inactive) | inhibition [2]: -2% (inactive) | fluorescence ratio (interference) [3]: 1 (inactive) | fold change [4, 7]: 1.07 (inactive) | fold change [4, 8]: 1.77 | cell count [4, 9]: 9380 | cell count [4, 10]: 8810 | outcome [5]: inactive | z-score [6]: 1.18 (inactive)

N[C@@H](Cc1ccc(F)cc1)C(=O)O
period change [1]: -0.05 h (inactive) | inhibition [2]: -1% (inactive) | fluorescence ratio (interference) [3]: 1 (inactive) | fold change [4, 7]: 1.04 (inactive) | fold change [4, 8]: 0.805 | cell count [4, 9]: 9710 | cell count [4, 10]: 9330 | outcome [5]: inactive | z-score [6]: 0.26 (inactive)

CNCC[C@H](Oc1ccc(C(F)(F)F)cc1)c1ccccc1
period change [1]: 0.185 h (inactive) | inhibition [2]: -2% (inactive) | fluorescence ratio (interference) [3]: 1 (inactive) | fold change [4, 7]: 1.08 (inactive) | fold change [4, 8]: 0.944 | cell count [4, 9]: 7270 | cell count [4, 10]: 6730 | outcome [5]: inactive | z-score [6]: -0.925 (inactive)

O=c1cc(O)cc(/C=C/c2ccc(O)c(O)c2)o1
period change [1]: -0.02 h (inactive) | inhibition [2]: -1% (inactive) | fluorescence ratio (interference) [3]: 1 (inactive) | fold change [4, 7]: 1.09 (inactive) | fold change [4, 8]: 1.07 | cell count [4, 9]: 9040 | cell count [4, 10]: 8270 | outcome [5]: inactive | z-score [6]: -0.475 (inactive)

COc1cc(/C=C(\C#N)C(=O)c2ccc(O)c(O)c2)cc(I)c1O
period change [1]: 0.035 h (inactive) | inhibition [2]: 37% (active) | fluorescence ratio (interference) [3]: 0.9 (inactive) | fold change [4, 7]: 0.957 (inactive) | fold change [4, 8]: 1.26 | cell count [4, 9]: 9980 | cell count [4, 10]: 10400 | outcome [5]: inactive | z-score [6]: 0.8 (inactive)

Cc1cn([C@H]2C[C@@H](N=[N+]=[N-])[C@@H](CO)O2)c(=O)[nH]c1=O
period change [1]: 0.06 h (inactive) | inhibition [2]: -1% (inactive) | fluorescence ratio (interference) [3]: 0.9 (inactive) | fold change [4, 7]: 1.13 (inactive) | fold change [4, 8]: 1.91 | cell count [4, 9]: 8200 | cell count [4, 10]: 7230 | outcome [5]: inactive | z-score [6]: 0.445 (inactive)
